Consider 60 compounds from PubChem BioAssay (Tox21).

Several values for one entry are separate records, joined by “and”; a condition that tells them apart may be missing. Identical values can stand only once. Inconclusive results are not listed. Where a structure was tested more than once in an assay, its records may differ in their call. Activity calls are given as the source filed them. The call rests on the fitted dose curve.

Test [1] deals with Acetylcholinesterase (Homo sapiens) (UniProt P22303). Kind of test: Acetylcholinesterase (AChE) small molecule antagonists: colormetric cell-based qHTS assay (AID 1347395). Further: nearly all actives have a fitted effect of over 30% in size. Further: potency means the concentration at half of the fitted maximal effect. A digest of the protocol:
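AChE inhibition read colorimetrically via DTNB–thiocholine in SH-SY5Y cells. Compound 30 min, substrate 90 min, both 37 C.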
In general terms: Quantitative high-throughput screening tests each substance at several concentrations.

The target is the same in test [2]. Kind of test: Acetylcholinesterase (AChE) small molecule antagonists: enzyme-based qHTS assay (AID 1347397). Further: nearly all actives have a fitted effect of over 55% in size. Further: potency means the concentration at half of the fitted maximal effect. To be noted: Potency: AChE enzyme activity inhibition; outcome: AChE enzyme activity inhibition. A digest of the protocol:
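Absorbance-based detection of thiocholine with DTNB served as the read-out. Recombinant human AChE was exposed to compound for 30 min at RT before a 10 min RT incubation with acetylthiocholine.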

The target is the same in test [3]. Briefly: Acetylcholinesterase (AChE) small molecule antagonists: fluorescence cell-based qHTS assay (AID 1347398). Further: nearly all actives have a fitted effect of over 50% in size. Further: potency means the concentration at half of the fitted maximal effect. Conditions: Potency: AChE activity; outcome: AChE activity. In short, it runs like this:
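Fluorimetric cell-based assay: intact SH-SY5Y cells, 30 min compound preincubation at 37 C, acetylthiocholine substrate with thiol probe Thiolite Green, 40 min RT development, fluorescence 490/520 nm.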

For test [4] the target is unchanged. Briefly: Acetylcholinesterase (AChE) small molecule antagonists: enzyme-based qHTS assay with human liver microsomes (AID 1347399). Further: nearly all actives have a fitted effect of over 60% in size. To be noted: Potency: qHTS inhibition; outcome: qHTS inhibition. In short, it runs like this: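 Recombinant human AChE (50 mU/mL in the enzyme mix) and human liver microsomes (0.25 mg/mL final) were preincubated with compound and NADPH (0.25 mg/mL final) for 30 min at 37 C. Acetylthiocholine/DTNB was then added; thiocholine was read colorimetrically after 10 min at room temperature.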
On the % scale 0 is the no-effect control and ±100 the full control effect.

Sequence of Acetylcholinesterase (Homo sapiens) (P22303 whole entry, looked up): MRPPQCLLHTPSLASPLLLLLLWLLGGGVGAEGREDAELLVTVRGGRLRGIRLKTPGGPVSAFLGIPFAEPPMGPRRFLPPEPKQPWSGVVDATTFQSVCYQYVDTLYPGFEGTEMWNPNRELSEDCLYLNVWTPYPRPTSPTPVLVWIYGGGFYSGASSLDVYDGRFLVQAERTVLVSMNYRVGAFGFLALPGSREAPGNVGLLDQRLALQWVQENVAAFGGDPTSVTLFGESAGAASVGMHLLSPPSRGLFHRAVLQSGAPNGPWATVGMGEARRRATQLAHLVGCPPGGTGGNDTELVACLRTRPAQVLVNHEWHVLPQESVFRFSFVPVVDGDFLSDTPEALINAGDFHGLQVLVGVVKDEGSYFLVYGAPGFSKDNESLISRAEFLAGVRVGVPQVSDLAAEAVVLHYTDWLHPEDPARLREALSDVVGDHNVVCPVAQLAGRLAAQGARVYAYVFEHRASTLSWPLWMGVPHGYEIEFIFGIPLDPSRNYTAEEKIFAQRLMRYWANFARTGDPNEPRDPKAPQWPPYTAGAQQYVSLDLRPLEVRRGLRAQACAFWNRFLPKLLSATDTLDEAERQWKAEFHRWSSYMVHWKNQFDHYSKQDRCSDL

In the case of `CCOc1ccc([N+](=O)[O-])cc1`, the Potency entry in test [1], in test [2], in test [3] and in test [4] was “inactive” in each case.

For the compound `CN(C)C(=O)Nc1ccc(Cl)c(Cl)c1`, the Potency result in test [1], in test [2], in test [3] and in test [4] was “inactive” in each case.

Consider `CC(C)CC(=O)CC(C)CC(C)C` (stereo not given), for which the Potency result in test [1], in test [2], in test [3] and in test [4] was “inactive” throughout.

With `Clc1ccc(Sc2cc(Cl)c(Cl)cc2Cl)cc1`, the Potency entry in test [1], in test [2], in test [3] and in test [4] was “inactive” each time.

In the case of `Oc1ccc2c(c1)OC[C@@H](N1CCC(O)(c3ccc(F)cc3)CC1)[C@H]2O`, the Potency result in test [1], in test [2], in test [3] and in test [4] was “inactive” in each case.

As for `CC(CN1CC(=O)NC(=O)C1)N1CC(=O)NC(=O)C1` (stereo not given), the Potency result in test [1], in test [2], in test [3] and in test [4] was “inactive” throughout.

Regarding `C[C@@H]1[C@H](O)[C@@H](C)/C=C/C=C\C=C\C=C\C=C\C=C\C=C\[C@H](O[C@@H]2O[C@H](C)[C@@H](O)[C@H](N)[C@@H]2O)C[C@@H]2O[C@](O)(C[C@@H](O)C[C@@H](O)[C@H](O)CC[C@@H](O)C[C@@H](O)CC(=O)O[C@H]1C)C[C@H](O)[C@H]2C(=O)O` (stereo in doubt), the Potency result in test [1], in test [2], in test [3] and in test [4] was “inactive” each time.

`CC(=O)c1cc2ccccc2s1`: the Potency result in test [1], in test [2], in test [3] and in test [4] was “inactive” each time.

For the compound `CCCCN(CCCC)C(=S)SSC(=S)N(CCCC)CCCC`, the Potency result in test [1], in test [2], in test [3] and in test [4] was “inactive” throughout.

As for `Cc1ccsc1C(=CCCN1CCC[C@@H](C(=O)O)C1)c1sccc1C`, the Potency result in test [1], in test [2], in test [3] and in test [4] was “inactive” in each case.

`C=COCC1CCC(CO)CC1` (stereo not given): the Potency entry in test [1], in test [2], in test [3] and in test [4] was “inactive” throughout.

For the compound `NCCCN1CCN(CCCN)CC1`, the Potency result in test [1], in test [2], in test [3] and in test [4] was “inactive” each time.

As to `C=CC(=O)OCCCCCCCC`, the Potency result in test [1], in test [2], in test [3] and in test [4] was “inactive” each time.

In the case of `COc1ccc(NC(C)=O)cc1`, the Potency result in test [1], in test [2], in test [3] and in test [4] was “inactive” each time.

As to `Nc1ccc(O)c(C(=O)O)c1`, the Potency result in test [1], in test [2], in test [3] and in test [4] was “inactive” each time.

Take `c1cc[nH]c1`: the Potency result in test [1], in test [2], in test [3] and in test [4] was “inactive” throughout.

With `CC(=O)Nc1ccc(C(=O)O)cc1`, the Potency result in test [1], in test [2], in test [3] and in test [4] was “inactive” throughout.

For the compound `[Cl][In]([Cl])[Cl]`, the Potency result in test [1], in test [2], in test [3] and in test [4] was “inactive” each time.

As to `Cc1cnccn1`, the Potency entry in test [1], in test [2], in test [3] and in test [4] was “inactive” throughout.

Regarding `[O-][n+]1ccccc1SSc1cccc[n+]1[O-]`, in test [1], the activity, negative = inhibition was -9.35% [at 23.6 µM] (inactive). Further, the activity change, negative = inhibition in test [2] was -9.5% [at 23.6 µM] (inactive); in test [4], -15.2% [at 23.6 µM] (inactive). In addition, in test [3], the Potency was 12 µM (active).

In the case of `CC(=O)C1=C(C)[C@@H]2C[C@@]3(C1)[C@H](C)CC[C@H]3C2(C)C`, the Potency result in test [1], in test [2], in test [3] and in test [4] was “inactive” each time.

As for `COCCOCCOC`, the Potency result in test [1], in test [2], in test [3] and in test [4] was “inactive” throughout.

For the compound `COC(OC)OC`, the Potency entry in test [1], in test [2], in test [3] and in test [4] was “inactive” throughout.

As for `CC(COC(=O)c1ccccc1)OC(=O)c1ccccc1` (stereo not given), the Potency result in test [1], in test [2], in test [3] and in test [4] was “inactive” each time.

With `CC(C)(O)C(=O)c1ccc(OCCO)cc1`, the Potency entry in test [1], in test [2], in test [3] and in test [4] was “inactive” each time.

As for `CC1(C)[C@H]2CC[C@](C)(C2)[C@H]1O`, the Potency result in test [1], in test [2], in test [3] and in test [4] was “inactive” each time.

For the compound `O=C(O)c1cc(O)c(O)c(O)c1`, the Potency entry in test [1], in test [2], in test [3] and in test [4] was “inactive” each time.

Regarding `O=C(CCCN1CCC(O)(c2ccc(Br)cc2)CC1)c1ccc(F)cc1`, the Potency result in test [1], in test [2], in test [3] and in test [4] was “inactive” in each case.

In the case of `N=C(N)c1ccc(OCCCCCOc2ccc(C(=N)N)cc2)cc1`, the Potency in test [1] was 35.4 µM (active) and 30.3 µM (active) and 17.4 µM (active); in test [2] it was 53.9 µM (active); in test [3] it was 22.4 µM (active) and 27 µM (active). In addition, in test [4], the Potency result is “inactive”.

Regarding `CCN(CC)CCNC(=O)c1cc(S(C)(=O)=O)ccc1OC`, the Potency entry in test [1], in test [2], in test [3] and in test [4] was “inactive” throughout.

`C=CCS(=O)(=O)O`: the Potency result in test [1], in test [2], in test [3] and in test [4] was “inactive” each time.

With `COc1ccc([N+](=O)[O-])cc1N`, the Potency result in test [1], in test [2], in test [3] and in test [4] was “inactive” in each case.

`CCCCC(CC)C(=O)O` (stereo not given): the Potency result in test [1], in test [2], in test [3] and in test [4] was “inactive” in each case.

For `CCCCCCCCCCCC[N+](C)(C)CCCS(=O)(=O)[O-]`, the Potency entry in test [1], in test [2], in test [3] and in test [4] was “inactive” each time.

As for `CC(=O)[C@@]1(O)CC[C@H]2[C@@H]3C[C@H](C)C4=CC(=O)CC[C@]4(C)[C@H]3CC[C@@]21C`, the Potency entry in test [1], in test [2], in test [3] and in test [4] was “inactive” throughout.

With `CCC(CC)Nc1ccc(C)c(C)c1`, the Potency entry in test [1], in test [2], in test [3] and in test [4] was “inactive” throughout.

For `Nc1cccc(O)c1`, the Potency entry in test [1], in test [2], in test [3] and in test [4] was “inactive” throughout.

Take `CCCCC(CC)COC(=O)CCCCCCCC(=O)OCC(CC)CCCC` (stereo not given): the Potency entry in test [1], in test [2], in test [3] and in test [4] was “inactive” in each case.

Consider `CC(C)=CCC/C(C)=C/C(=O)O`, for which the Potency entry in test [1], in test [2], in test [3] and in test [4] was “inactive” each time.

On to `CC1CCc2cc(F)cc3c(=O)c(C(=O)O)cn1c23` (stereo not given), for which the Potency result in test [1], in test [2], in test [3] and in test [4] was “inactive” each time.

As for `O=C(c1ccccc1)c1cc(Cl)ccc1O`, the Potency entry in test [1], in test [2], in test [3] and in test [4] was “inactive” throughout.

Regarding `Nc1ccc2c(O)cc(S(=O)(=O)O)cc2c1`, the Potency entry in test [1], in test [2], in test [3] and in test [4] was “inactive” in each case.

For `CCCCCCCCC/C=C/CC1CC(=O)OC1=O` (stereo not given), the Potency entry in test [1], in test [2], in test [3] and in test [4] was “inactive” throughout.

`CC(=O)c1ccccc1[N+](=O)[O-]`: the Potency entry in test [1], in test [2], in test [3] and in test [4] was “inactive” each time.

`CCCCc1nc(Cl)c(CO)n1Cc1ccc(-c2ccccc2-c2nn[nH]n2)cc1`: the Potency result in test [1], in test [2], in test [3] and in test [4] was “inactive” in each case.

With `CC(C)OCCO`, the Potency result in test [1], in test [2], in test [3] and in test [4] was “inactive” in each case.

Regarding `C[C@@H]1CC(=O)NN=C1c1ccc(NN=C(C#N)C#N)cc1`, the Potency entry in test [1], in test [2], in test [3] and in test [4] was “inactive” each time.

Turning to `Cn1sccc1=O`, the Potency entry in test [1] was “inactive and 71 µM (active)”. For the same compound, the Potency entry in test [2], in test [3] and in test [4] was “inactive” in each case.

On to `C=C(C)C(=O)OCCNC(C)(C)C`, for which the Potency entry in test [1], in test [2], in test [3] and in test [4] was “inactive” each time.

Take `O=C1c2c(O)ccc(Nc3ccc(CCO)cc3)c2C(=O)c2c([N+](=O)[O-])ccc(O)c21`: the results for the Potency in test [1], in test [2] and in test [3] were 8.94 µM (active), 20 µM (active) and 11.2 µM (active), respectively. Further, the Potency result in test [4] is “inactive”.

Turning to `N=c1nc(N2CCCCC2)cc(N)n1O`, the Potency result in test [1], in test [2], in test [3] and in test [4] was “inactive” each time.

For `CO[Si](OC)(OC)c1ccccc1`, the Potency result in test [1], in test [2], in test [3] and in test [4] was “inactive” in each case.

Consider `C[Si](C)=O`, for which, in test [1], the activity, negative = inhibition is -2.31% [at 10.5 µM] (inactive). The values for the activity change, negative = inhibition in test [2], in test [3] and in test [4] were -1.81% [at 10.5 µM] (inactive), 0.274% [at 10.5 µM] (inactive) and -0.0165% [at 10.5 µM] (inactive), respectively.

In the case of `CCCC(O)C(CC)CO` (stereo not given), the Potency entry in test [1], in test [2], in test [3] and in test [4] was “inactive” throughout.

On to `CC(C)(C)C(=O)OCOP(=O)(COCCn1cnc2c(N)ncnc21)OCOC(=O)C(C)(C)C`, for which the Potency in test [1] was 30.9 µM (active); in test [2] it was 38.9 µM (active); in test [3] it was 13.8 µM (active). The Potency result in test [4] is “inactive”.

With `CN1C[C@H](C(=O)N[C@]2(C)O[C@@]3(O)[C@@H]4CCCN4C(=O)[C@H](Cc4ccccc4)N3C2=O)C[C@@H]2c3cccc4[nH]cc(c34)C[C@H]21`, the results for the Potency in test [1], in test [2] and in test [3] were 19.5 µM (active), 30.9 µM (active) and 8.71 µM (active), respectively. Moreover, in test [4], the Potency result was “inactive”.

On to `CCCCCCCN`, for which the Potency result in test [1], in test [2], in test [3] and in test [4] was “inactive” each time.

For `Cc1cc(C(C)(C)C)c(O)c(C(C)(C)C)c1`, the Potency entry in test [1], in test [2], in test [3] and in test [4] was “inactive” each time.

For `CCCCC(=O)O[C@]1(C(=O)CO)[C@@H](C)C[C@H]2[C@@H]3CCC4=CC(=O)C=C[C@]4(C)[C@@]3(F)[C@@H](O)C[C@@]21C`, the Potency result in test [1], in test [2], in test [3] and in test [4] was “inactive” in each case.

On to `CC(=O)Nc1nnc(S(N)(=O)=O)s1`, for which the Potency result in test [1], in test [2], in test [3] and in test [4] was “inactive” in each case.
